# Experimental data as given in publication PMC7862700, “An all-to-all approach to the identification of sequence-specific readers for epigenetic DNA modifications on cytosine”.
# Assays:
# Assay in all cases: DAPPL (digital affinity profiling via proximity ligation, sequencing); 10 mM Tris-HCl pH 7.5, 50 mM NaCl, 1 mM DTT, 4% glycerol, room temperature, 30 min; GST-TFs on glutathione beads, 16-mer random dsDNA library, 0.1% formaldehyde crosslink after washing; high values mean tight binding
# FLI1 = biological target: T1, FLI1 (Homo sapiens, UniProt Q01543 1-452); settings: protein: recombinant; tags: N-terminal GST; dsDNA, one strand shown
# T1 sequence: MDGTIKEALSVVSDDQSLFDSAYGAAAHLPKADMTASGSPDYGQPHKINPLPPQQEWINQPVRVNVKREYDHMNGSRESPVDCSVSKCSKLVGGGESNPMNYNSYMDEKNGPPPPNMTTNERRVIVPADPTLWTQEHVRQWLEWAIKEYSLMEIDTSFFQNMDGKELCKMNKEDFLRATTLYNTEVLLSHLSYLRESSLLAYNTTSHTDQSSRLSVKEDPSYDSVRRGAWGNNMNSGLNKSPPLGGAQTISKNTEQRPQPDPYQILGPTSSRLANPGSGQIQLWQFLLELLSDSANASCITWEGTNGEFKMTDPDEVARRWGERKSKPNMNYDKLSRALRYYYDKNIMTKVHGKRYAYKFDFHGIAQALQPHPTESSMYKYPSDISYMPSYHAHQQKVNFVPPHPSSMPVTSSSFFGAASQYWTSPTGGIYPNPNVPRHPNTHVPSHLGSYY
# Outline: (§1)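 A tag-only sample was pooled with DNA-barcoded human transcription factors that had been expressed in yeast as GST fusions and captured on glutathione beads. The pools were incubated for 30 min at room temperature with 200 nmole of a random double-stranded 16-mer DNA library in Tris/NaCl/DTT/glycerol buffer, then washed, crosslinked with 0.1% formaldehyde, proximity-ligated (BsaI/T4 ligase, 1 h, 37 °C), PCR-amplified and sequenced on an Illumina NextSeq500. Binding signal is each hexamer's read frequency for a factor divided by its frequency for the tag-only sample.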
# ELK1 = biological target: T2, ELK1 (Homo sapiens, UniProt P19419 1-428); settings: protein: recombinant; tags: N-terminal GST; dsDNA, one strand shown
# T2 sequence: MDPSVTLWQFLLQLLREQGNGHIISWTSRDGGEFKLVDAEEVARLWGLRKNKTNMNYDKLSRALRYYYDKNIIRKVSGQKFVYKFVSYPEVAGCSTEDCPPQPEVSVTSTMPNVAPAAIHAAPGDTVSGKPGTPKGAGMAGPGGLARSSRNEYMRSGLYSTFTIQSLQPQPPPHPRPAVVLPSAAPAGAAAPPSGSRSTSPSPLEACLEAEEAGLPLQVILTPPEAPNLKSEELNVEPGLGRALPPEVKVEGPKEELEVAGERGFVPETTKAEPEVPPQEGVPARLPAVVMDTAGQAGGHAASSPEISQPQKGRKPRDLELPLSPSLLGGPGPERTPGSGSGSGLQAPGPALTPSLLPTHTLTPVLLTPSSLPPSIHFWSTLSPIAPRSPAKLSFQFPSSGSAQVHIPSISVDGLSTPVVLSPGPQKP
# Outline: as §1
# GABPA = biological target: T3, GABPA (Homo sapiens, UniProt Q06546 1-454); settings: protein: recombinant; tags: N-terminal GST; dsDNA, one strand shown
# T3 sequence: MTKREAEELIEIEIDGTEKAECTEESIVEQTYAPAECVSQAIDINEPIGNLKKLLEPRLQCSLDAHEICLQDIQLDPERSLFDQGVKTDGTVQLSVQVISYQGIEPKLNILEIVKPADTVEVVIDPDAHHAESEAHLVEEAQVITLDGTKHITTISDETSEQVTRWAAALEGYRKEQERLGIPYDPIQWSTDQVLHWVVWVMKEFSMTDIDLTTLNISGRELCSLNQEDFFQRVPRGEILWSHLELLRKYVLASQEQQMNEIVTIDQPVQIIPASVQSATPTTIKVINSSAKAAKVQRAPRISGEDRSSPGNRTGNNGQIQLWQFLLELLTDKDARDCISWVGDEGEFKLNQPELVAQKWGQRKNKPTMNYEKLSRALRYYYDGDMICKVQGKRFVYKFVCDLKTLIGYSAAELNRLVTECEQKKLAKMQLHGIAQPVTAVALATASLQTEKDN
# Outline: as §1
# ERG = biological target: T4, ERG (Homo sapiens, UniProt P11308 1-479); settings: protein: recombinant; tags: N-terminal GST; dsDNA, one strand shown
# T4 sequence: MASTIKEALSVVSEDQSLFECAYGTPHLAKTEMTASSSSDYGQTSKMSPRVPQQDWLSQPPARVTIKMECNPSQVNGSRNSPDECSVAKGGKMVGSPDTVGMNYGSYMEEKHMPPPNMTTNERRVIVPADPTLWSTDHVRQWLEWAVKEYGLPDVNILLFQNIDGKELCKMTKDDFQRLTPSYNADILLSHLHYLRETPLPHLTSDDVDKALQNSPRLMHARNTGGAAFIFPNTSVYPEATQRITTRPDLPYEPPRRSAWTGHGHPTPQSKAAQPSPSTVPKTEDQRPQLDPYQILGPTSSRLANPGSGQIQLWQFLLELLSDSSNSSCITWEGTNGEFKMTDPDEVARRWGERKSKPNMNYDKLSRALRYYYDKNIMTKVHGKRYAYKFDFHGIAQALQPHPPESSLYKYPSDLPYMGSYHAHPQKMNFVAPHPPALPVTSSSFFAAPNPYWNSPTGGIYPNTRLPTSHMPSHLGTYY
# Outline: as §1
# ELF1 = ELF1 (Homo sapiens, UniProt P32519 1-619); settings: protein: recombinant; tags: N-terminal GST; dsDNA, one strand shown
# Sequence of ELF1 (P32519 whole entry): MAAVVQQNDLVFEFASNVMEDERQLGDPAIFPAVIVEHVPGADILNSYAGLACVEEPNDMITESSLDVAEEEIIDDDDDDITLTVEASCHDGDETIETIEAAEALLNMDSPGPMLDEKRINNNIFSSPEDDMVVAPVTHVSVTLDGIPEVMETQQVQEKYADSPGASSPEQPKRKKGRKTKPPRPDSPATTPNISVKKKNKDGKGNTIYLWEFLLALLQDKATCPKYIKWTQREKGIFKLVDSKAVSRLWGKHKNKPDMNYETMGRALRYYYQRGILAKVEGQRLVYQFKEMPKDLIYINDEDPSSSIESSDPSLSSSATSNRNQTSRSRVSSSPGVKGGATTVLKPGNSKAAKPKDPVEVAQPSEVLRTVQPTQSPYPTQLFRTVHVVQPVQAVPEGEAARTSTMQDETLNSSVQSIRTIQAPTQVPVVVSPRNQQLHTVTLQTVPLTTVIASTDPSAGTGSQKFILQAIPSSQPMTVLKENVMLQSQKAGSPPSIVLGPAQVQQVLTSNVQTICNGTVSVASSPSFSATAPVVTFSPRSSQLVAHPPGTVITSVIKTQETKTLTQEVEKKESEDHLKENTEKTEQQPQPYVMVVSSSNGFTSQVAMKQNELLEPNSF
# Outline: as §1
# EHF = biological target: T5, EHF (Homo sapiens, UniProt Q9NZC4 1-300); settings: protein: recombinant; tags: N-terminal GST; dsDNA, one strand shown
# T5 sequence: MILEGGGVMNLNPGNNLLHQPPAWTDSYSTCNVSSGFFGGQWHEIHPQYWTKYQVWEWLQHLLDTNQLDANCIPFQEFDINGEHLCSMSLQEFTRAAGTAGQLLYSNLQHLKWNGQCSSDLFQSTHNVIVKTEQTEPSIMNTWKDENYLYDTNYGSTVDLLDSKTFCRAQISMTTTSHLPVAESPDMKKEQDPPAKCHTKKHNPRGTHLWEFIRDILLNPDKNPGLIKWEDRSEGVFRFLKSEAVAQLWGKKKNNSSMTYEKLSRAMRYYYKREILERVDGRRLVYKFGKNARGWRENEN
# Outline: as §1
# SPI1 = SPI1 (Homo sapiens, UniProt P17947 1-270); settings: protein: recombinant; tags: N-terminal GST; dsDNA, one strand shown
# Outline: as §1
# SPIB = SPIB (Homo sapiens, UniProt Q01892 1-262); settings: protein: recombinant; tags: N-terminal GST; dsDNA, one strand shown
# Sequence of SPIB (Q01892 whole entry): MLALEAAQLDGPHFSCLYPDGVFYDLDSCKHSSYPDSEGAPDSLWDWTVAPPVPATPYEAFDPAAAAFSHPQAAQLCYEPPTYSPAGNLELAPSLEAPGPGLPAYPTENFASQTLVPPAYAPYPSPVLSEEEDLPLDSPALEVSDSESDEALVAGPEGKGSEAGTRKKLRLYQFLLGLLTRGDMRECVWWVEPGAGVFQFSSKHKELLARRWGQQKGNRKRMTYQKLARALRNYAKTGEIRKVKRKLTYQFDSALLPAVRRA
# Outline: as §1
# ELK3 = biological target: T6, ELK3 (Homo sapiens, UniProt P41970 1-407); settings: protein: recombinant; tags: N-terminal GST; dsDNA, one strand shown
# T6 sequence: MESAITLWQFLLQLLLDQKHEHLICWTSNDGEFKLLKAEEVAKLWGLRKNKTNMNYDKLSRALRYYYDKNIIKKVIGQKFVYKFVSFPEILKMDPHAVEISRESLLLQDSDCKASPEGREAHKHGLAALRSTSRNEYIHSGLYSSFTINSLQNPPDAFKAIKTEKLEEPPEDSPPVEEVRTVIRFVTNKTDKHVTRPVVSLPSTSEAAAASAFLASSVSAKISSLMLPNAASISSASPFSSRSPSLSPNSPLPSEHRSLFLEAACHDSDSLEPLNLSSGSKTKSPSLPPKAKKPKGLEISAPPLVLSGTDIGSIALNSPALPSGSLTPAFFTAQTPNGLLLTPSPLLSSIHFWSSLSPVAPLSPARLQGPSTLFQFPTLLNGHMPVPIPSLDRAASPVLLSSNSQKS
# Outline: as §1
# FEV = biological target: T7, FEV (Homo sapiens, UniProt Q99581 1-238); settings: protein: recombinant; tags: N-terminal GST; dsDNA, one strand shown
# T7 sequence: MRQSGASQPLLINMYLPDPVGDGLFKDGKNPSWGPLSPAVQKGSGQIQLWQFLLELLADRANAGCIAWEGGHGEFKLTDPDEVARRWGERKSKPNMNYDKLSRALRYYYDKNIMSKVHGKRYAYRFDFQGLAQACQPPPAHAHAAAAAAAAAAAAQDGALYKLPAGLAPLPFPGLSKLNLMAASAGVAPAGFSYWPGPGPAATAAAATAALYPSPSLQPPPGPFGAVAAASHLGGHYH
# Outline: as §1
# ETV5 = ETV5 (Homo sapiens, UniProt P41161 1-510); settings: protein: recombinant; tags: N-terminal GST; dsDNA, one strand shown
# Sequence of ETV5 (P41161 whole entry): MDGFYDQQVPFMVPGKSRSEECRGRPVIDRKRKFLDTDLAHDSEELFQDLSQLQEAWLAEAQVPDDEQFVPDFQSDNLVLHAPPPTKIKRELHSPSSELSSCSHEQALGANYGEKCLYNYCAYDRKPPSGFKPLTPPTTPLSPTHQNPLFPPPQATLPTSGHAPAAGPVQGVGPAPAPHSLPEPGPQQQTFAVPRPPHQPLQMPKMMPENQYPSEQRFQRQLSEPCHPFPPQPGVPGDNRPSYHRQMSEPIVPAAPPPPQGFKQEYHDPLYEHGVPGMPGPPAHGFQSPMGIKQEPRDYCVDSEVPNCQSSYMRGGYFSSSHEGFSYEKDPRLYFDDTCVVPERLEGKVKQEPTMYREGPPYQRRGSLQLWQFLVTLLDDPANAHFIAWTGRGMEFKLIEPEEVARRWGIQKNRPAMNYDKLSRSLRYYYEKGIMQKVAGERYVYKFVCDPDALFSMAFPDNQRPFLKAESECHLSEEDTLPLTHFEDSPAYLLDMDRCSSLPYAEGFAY
# Outline: as §1
# HSF1 = HSF1 (Homo sapiens, UniProt Q00613 1-529); settings: protein: recombinant; tags: N-terminal GST; chain copies: 3; dsDNA, one strand shown
# Sequence of HSF1 (Q00613 whole entry): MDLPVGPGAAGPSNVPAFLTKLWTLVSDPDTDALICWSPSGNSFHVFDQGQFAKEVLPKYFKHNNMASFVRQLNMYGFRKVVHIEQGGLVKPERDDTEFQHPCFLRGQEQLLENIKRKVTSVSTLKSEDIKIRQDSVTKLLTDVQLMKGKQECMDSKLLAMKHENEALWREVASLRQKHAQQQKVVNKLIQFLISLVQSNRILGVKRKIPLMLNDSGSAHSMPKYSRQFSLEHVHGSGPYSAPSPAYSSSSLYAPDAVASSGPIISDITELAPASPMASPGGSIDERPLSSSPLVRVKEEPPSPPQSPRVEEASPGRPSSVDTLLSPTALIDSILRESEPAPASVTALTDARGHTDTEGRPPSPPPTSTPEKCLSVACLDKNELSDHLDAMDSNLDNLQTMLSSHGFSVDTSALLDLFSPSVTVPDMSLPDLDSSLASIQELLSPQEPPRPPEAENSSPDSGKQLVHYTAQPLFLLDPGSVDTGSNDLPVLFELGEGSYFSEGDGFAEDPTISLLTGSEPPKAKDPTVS
# Outline: as §1
# SPIC = biological target: T8, SPIC (Homo sapiens, UniProt Q8N5J4 1-248); settings: protein: recombinant; tags: N-terminal GST; dsDNA, one strand shown
# T8 sequence: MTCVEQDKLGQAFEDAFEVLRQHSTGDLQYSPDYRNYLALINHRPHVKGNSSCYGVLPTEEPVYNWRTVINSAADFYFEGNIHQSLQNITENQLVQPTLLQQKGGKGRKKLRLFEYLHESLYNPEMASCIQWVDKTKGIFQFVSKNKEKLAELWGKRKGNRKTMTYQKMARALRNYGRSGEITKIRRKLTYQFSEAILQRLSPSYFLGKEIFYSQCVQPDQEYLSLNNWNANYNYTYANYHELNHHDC
# Outline: as §1
# ELF4 = ELF4 (Homo sapiens, UniProt Q99607 1-663); settings: protein: recombinant; tags: N-terminal GST; dsDNA, one strand shown
# Sequence of ELF4 (Q99607 whole entry): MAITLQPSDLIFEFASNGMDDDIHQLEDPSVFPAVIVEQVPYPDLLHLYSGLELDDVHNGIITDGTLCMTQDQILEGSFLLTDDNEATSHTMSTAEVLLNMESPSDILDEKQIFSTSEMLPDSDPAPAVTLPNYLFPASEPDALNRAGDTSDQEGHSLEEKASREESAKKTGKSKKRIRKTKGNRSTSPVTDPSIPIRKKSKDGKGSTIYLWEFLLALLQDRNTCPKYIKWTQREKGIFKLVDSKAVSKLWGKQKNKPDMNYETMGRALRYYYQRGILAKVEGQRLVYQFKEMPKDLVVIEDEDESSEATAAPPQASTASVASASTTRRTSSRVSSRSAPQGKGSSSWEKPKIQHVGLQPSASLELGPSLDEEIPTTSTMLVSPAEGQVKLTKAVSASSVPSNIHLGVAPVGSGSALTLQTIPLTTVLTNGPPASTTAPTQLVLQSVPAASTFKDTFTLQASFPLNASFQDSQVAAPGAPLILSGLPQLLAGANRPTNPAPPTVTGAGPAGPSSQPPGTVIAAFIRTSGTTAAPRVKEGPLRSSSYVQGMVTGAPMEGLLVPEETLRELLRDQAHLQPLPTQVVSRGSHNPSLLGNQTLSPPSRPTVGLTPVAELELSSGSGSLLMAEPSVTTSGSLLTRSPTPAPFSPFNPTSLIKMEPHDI
# Outline: as §1
# ELK4 = biological target: T9, ELK4 (Homo sapiens, UniProt P28324-2 1-405); settings: protein: recombinant; tags: N-terminal GST; dsDNA, one strand shown
# T9 sequence: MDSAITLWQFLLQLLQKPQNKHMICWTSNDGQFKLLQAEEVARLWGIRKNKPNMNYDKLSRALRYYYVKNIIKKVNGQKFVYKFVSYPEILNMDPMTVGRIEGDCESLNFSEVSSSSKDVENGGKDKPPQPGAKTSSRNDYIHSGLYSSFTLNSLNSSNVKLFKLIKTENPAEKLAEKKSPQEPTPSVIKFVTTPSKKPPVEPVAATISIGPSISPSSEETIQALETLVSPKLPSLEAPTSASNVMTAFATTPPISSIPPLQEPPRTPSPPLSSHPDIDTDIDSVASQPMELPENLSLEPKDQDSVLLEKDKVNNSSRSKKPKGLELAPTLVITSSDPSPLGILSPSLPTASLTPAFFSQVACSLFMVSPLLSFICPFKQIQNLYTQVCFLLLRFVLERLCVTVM
# Outline: as §1
# ETV2 = biological target: T10, ETV2 (Homo sapiens, UniProt O00321 1-342); settings: protein: recombinant; tags: N-terminal GST; dsDNA, one strand shown
# T10 sequence: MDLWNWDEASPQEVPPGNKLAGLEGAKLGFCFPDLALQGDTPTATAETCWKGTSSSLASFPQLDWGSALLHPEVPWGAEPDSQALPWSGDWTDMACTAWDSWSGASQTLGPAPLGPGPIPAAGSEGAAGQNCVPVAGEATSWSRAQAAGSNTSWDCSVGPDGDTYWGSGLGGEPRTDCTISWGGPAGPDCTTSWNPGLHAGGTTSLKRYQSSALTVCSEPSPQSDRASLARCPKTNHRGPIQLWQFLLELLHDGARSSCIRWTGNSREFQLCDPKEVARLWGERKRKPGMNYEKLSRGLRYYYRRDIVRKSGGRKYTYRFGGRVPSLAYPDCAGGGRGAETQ
# Outline: as §1
# ELF3 = biological target: T11, ELF3 (Homo sapiens, UniProt P78545 1-371); settings: protein: recombinant; tags: N-terminal GST; dsDNA, one strand shown
# T11 sequence: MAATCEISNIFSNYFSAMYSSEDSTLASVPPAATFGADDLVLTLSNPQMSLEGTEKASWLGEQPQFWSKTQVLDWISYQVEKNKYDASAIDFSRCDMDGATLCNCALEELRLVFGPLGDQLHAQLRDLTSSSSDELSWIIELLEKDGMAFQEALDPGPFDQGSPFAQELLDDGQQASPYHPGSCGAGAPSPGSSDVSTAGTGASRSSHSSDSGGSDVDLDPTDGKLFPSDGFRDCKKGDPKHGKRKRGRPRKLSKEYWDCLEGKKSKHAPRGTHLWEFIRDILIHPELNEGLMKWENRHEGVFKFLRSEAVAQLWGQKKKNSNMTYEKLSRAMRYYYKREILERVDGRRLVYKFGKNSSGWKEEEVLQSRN
# Outline: as §1
# CRX = CRX (Homo sapiens, UniProt O43186 1-299); settings: protein: recombinant; tags: N-terminal GST; dsDNA, one strand shown
# Sequence of CRX (O43186 whole entry): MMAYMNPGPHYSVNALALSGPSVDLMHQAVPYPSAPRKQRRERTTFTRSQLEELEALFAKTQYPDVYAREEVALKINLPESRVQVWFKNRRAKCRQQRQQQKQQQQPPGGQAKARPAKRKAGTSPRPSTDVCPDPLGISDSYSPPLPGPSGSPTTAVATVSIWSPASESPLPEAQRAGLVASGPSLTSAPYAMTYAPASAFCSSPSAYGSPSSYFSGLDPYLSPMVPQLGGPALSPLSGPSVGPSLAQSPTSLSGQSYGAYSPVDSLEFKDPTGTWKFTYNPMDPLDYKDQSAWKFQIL
# Outline: as §1
# ETV1 = ETV1 (Homo sapiens, UniProt P50549 1-477); settings: protein: recombinant; tags: N-terminal GST; dsDNA, one strand shown
# Sequence of ETV1 (P50549 whole entry): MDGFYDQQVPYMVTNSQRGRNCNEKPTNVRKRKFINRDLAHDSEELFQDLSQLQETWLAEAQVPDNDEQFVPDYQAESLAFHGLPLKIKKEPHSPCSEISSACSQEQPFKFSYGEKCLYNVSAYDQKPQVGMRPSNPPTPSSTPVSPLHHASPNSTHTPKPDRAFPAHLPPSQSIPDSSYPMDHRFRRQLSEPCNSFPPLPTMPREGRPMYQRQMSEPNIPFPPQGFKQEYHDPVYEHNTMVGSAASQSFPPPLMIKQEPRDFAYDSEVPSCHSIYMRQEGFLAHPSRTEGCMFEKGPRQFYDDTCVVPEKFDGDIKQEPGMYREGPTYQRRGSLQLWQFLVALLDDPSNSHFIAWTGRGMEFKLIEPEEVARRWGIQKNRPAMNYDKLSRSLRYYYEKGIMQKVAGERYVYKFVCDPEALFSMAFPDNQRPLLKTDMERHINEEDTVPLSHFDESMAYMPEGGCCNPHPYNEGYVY
# Outline: as §1
sequence,measurement,setting,value
CATACT,binding signal,FLI1,"1.34 fold enrichment (6-mer frequency, TF over GST control)"
same,binding signal,ELK1,"1.29 fold enrichment (6-mer frequency, TF over GST control)"
same,binding signal,GABPA,"1.36 fold enrichment (6-mer frequency, TF over GST control)"
same,binding signal,ERG,"1.27 fold enrichment (6-mer frequency, TF over GST control)"
same,binding signal,ELF1,"1.34 fold enrichment (6-mer frequency, TF over GST control)"
same,binding signal,EHF,"1.31 fold enrichment (6-mer frequency, TF over GST control)"
same,binding signal,SPI1,"1.33 fold enrichment (6-mer frequency, TF over GST control)"
same,binding signal,SPIB,"1.29 fold enrichment (6-mer frequency, TF over GST control)"
same,binding signal,ELK3,"1.29 fold enrichment (6-mer frequency, TF over GST control)"
same,binding signal,FEV,"1.27 fold enrichment (6-mer frequency, TF over GST control)"
same,binding signal,ETV5,"1.2 fold enrichment (6-mer frequency, TF over GST control)"
same,binding signal,HSF1,"1.2 fold enrichment (6-mer frequency, TF over GST control)"
same,binding signal,SPIC,"1.23 fold enrichment (6-mer frequency, TF over GST control)"
same,binding signal,ELF4,"1.35 fold enrichment (6-mer frequency, TF over GST control)"
same,binding signal,ELK4,"1.34 fold enrichment (6-mer frequency, TF over GST control)"
same,binding signal,ETV2,"1.47 fold enrichment (6-mer frequency, TF over GST control)"
same,binding signal,ELF3,"1.34 fold enrichment (6-mer frequency, TF over GST control)"
same,binding signal,CRX,"1.24 fold enrichment (6-mer frequency, TF over GST control)"
same,binding signal,ETV1,"1.33 fold enrichment (6-mer frequency, TF over GST control)"
